Laboratory results from PubChem BioAssay (NCI).
This is part of a sample that, as a whole, favours compounds with a hit. Of some 79,000 tested, about 15% had one in any assay. Values without a mark were called inactive. Calls of active or inactive are those of the source. Rule as the data show it: active = growth inhibition above about 70%; inactive = the rest.

What was measured:
[1] = NCI Yeast Anticancer Drug Screen. Data for the rad50 strain (AID 155);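 also: 0% = growth of vehicle-only cultures of the same strain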; settings: S. cerevisiae rad50 strain growth inhibition, hits give high values
Procedure, shortened: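 Genetically altered yeast (DNA repair pathway); compound treatment; growth inhibition vs vehicle ctrl.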

[2] = NCI Yeast Anticancer Drug Screen. Data for the mec2-1 strain (AID 157); settings: S. cerevisiae mec2-1 strain, hits give high values
Procedure, shortened: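 Using mec2-1 yeast: add compound, measure growth, express inhibition versus vehicle-treated cultures.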

[3] = NCI Yeast Anticancer Drug Screen. Data for the sgs1 mgt1 strain (AID 161);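 also: 0% = growth of cultures given vehicle only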; settings: S. cerevisiae sgs1 mgt1 strain, hits give high values
Procedure, shortened: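 Yeast cells carrying a defined DNA-repair defect were exposed to test compounds. Growth inhibition was measured relative to vehicle-treated controls.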

[4] = NCI Yeast Anticancer Drug Screen. Data for the cln2 rad14 strain (AID 165);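 also: 0% = growth equal to vehicle treated cultures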; settings: S. cerevisiae cln2 rad14 strain, hits give high values
Procedure, shortened: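 Yeast strain cln2 rad14, bearing defects in cell cycle control and DNA repair, serves as the test system; values reflect growth inhibition compared with vehicle.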

[5] = NCI Yeast Anticancer Drug Screen. Data for the bub3 strain (AID 167); settings: S. cerevisiae bub3 mutant strain, hits give high values
Procedure, shortened: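 Yeast carrying a defined mutation is treated with each compound, and growth is compared with that of vehicle-exposed cells to give inhibition.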

[6] = NCI Yeast Anticancer Drug Screen. Data for the mlh1 rad18 strain (AID 175); settings: S. cerevisiae mlh1 rad18 strain growth inhibition, hits give high values
Procedure, shortened: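 Steps: expose repair-defective yeast to compound; measure growth; express inhibition against vehicle-treated controls.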

[7] = at 5.0 µM (retest, dose inferred, filed as 0.5)
[8] = at 50.0 µM (retest, dose inferred, filed as 5.0)

SMILES	growth inhibition [1, 7] [%]	growth inhibition [1, 8]	growth inhibition ([1]; at 50.0 µM)	growth inhibition [2, 7] [%]	growth inhibition [2, 8]	growth inhibition ([2]; at 50.0 µM)	growth inhibition [3, 7] [%]	growth inhibition [3, 8]	growth inhibition ([3]; at 50.0 µM)	growth inhibition [4, 7] [%]	growth inhibition [4, 8]	growth inhibition ([4]; at 50.0 µM)	growth inhibition [5, 7]	growth inhibition [5, 8]	growth inhibition ([5]; at 50.0 µM)	growth inhibition [6, 7]	growth inhibition [6, 8]	growth inhibition ([6]; at 50.0 µM)
Cc1nn(-c2ccc(Cl)cc2)c2nc(N)nc(N)c12	3	0%	30.2%	-3	11%	30.6%	2	-2%	34.4%	-5	-6%	62.6%	-1%	0%	21.2%	0%	9%	45.4%
C[C@]12CC[C@@H]3c4cc(OCC(F)(F)F)c(O)cc4CC[C@H]3[C@@H]1CC[C@@H]2O	-3	97% (active)	98.6% (active)	-5	99% (active)	98.5% (active)	10	99% (active)	98.8% (active)	-13	97% (active)	98.2% (active)	5%	99% (active)	98.8% (active)	-6%	98% (active)	98.6% (active)
COc1ccc(/C(=C/CN2CCC3CCC(C3)C2)c2ccccc2)cc1 (configuration not stated)	-3	-17%	40.9%	5	-11%	14.6%	-31	-27%	50.8%	-6	-19%	12.9%	-3%	11%	17.6%	-13%	-34%	12.7%
Clc1ccc2c(Cl)c3c(nc2c1)CCCC3	-1	98% (active)	99% (active)	2	99% (active)	99.5% (active)	2	99% (active)	48.1%	0	99% (active)	99.3% (active)	3%	98% (active)	99.5% (active)	-5%	94% (active)	99.2% (active)
O=C1Oc2ccccc2C(=O)/C1=C/N1C(=O)/C(=C/c2ccc([N+](=O)[O-])cc2)SC1=S	2	68%	82.5% (active)	-4	82% (active)	90% (active)	22	93% (active)	96.7% (active)	3	83% (active)	92.1% (active)	7%	49%	85% (active)	11%	77% (active)	86.3% (active)
CC1NC(=O)OC1(C)c1ccccc1 (configuration not stated)	3	-3%	50.5%	-5	-12%	9.2%	2	2%	-7.5%	1	-4%	-35.8%	10%	30%	12.1%	12%	1%	-20.6%
NNc1ccccc1F	-34	96% (active)	99.2% (active)	-32	97% (active)	99.7% (active)	-42	92% (active)	97.8% (active)	-41	65%	98% (active)	-45%	44%	99.2% (active)	-58%	95% (active)	98.9% (active)
CC(Br)Cc1ccc2c(c1)OCO2 (configuration not stated)	3	0%	1.15%	2	-2%	44.5%	3	-3%	19.8%	3	-1%	-3.8%	-10%	-14%	-28.5%	-4%	1%	-12.4%
Oc1c(Cl)cccc1-c1ccccc1	2	-5%	20.1%	-21	0%	12.2%	1	10%	36.9%	1	-14%	1.9%	7%	-4%	4.45%	-1%	8%	67.8%
COc1cc(C2c3cc4c(cc3OC3(O)C=C(C)OC(=O)C23)OCO4)cc(OC)c1OC (configuration not stated)	5	-5%	12.1%	4	-4%	30%	0	-22%	13.4%	0	5%	9.5%	-1%	-3%	92.3% (active)	1%	-10%	29.9%
O=C1c2ccccc2C2(O)c3cc4ccccc4cc3OC12O (configuration not stated)	-7	41%	52.2%	-15	19%	52.2%	-16	6%	43%	-10	44%	37%	-6%	59%	44%	-24%	55%	72.7% (active)
C=C1CC2(CCCC3(CC(=C)C(=O)O3)C2(C)C)OC1=O (configuration not stated)	20	96% (active)	33%	14	98% (active)	38.4%	57	97% (active)	38.8%	15	96% (active)	23.1%	7%	96% (active)	44.6%	12%	97% (active)	66.6%
COc1ccc(CSC(=S)Nc2ccc(Cl)c([N+](=O)[O-])c2)cc1	48	92% (active)	88.5% (active)	50	95% (active)	77.1% (active)	56	99% (active)	88.4% (active)	43	97% (active)	9%	77% (active)	99% (active)	21.5%	79% (active)	98% (active)	94.1% (active)
CN(Nc1ccc(Cl)cc1)c1ccc(Cl)cc1	1	95% (active)	73.2% (active)	12	98% (active)	64%	0	97% (active)	79.2% (active)	5	95% (active)	53.1%	9%	97% (active)	77% (active)	-9%	96% (active)	75.3% (active)
O=C(CCCl)Nc1cc2ccccc2oc1=O	-19	-19%	-8.5%	-2	-17%	15.9%	-10	23%	6.65%	1	13%	0.55%	-4%	-10%	-1.1%	-16%	19%	-2.15%
S=c1sc2c(s1)SCCOCCOCCOCCS2	-4	3%	29.3%	5	7%	0.95%	-12	5%	30.6%	12	8%	31.1%	4%	36%	22.2%	-15%	-13%	23.4%
COc1ccc(-c2cc(=O)c3c(C)ccnc3[nH]2)cc1	58	58%	87.2% (active)	43	43%	83.2% (active)	54	54%	82.5% (active)	20	20%	65.8%	25%	25%	81.8% (active)	39%	39%	81.5% (active)
Cc1csc(N)[n+]1CCC(=O)[O-]	-1	-3%	-3.95%	-1	-2%	-23.1%	-1	-2%	-2.8%	-3	3%	31.5%	-1%	1%	-14.6%	0%	-3%	-24.5%
Cc1cc(C)c(O)c(Cc2cc(Cl)cc(Cc3cc(C)cc(C)c3O)c2O)c1	0	91% (active)	94% (active)	1	93% (active)	92.5% (active)	13	93% (active)	95.3% (active)	6	91% (active)	95.2% (active)	-9%	92% (active)	93.5% (active)	15%	92% (active)	91.4% (active)
